Assay results taken from PubChem BioAssay (NCI).
Compounds without any hit were thinned out: in the full panel of roughly 79,000, 15% have a hit. Cut-off read from the data, not from the text of the source: active = growth inhibition above about 70%; inactive = the rest.

How the values were obtained:
[1] = NCI Yeast Anticancer Drug Screen. Data for the rad50 strain (AID 155);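 note: 0% = growth of vehicle-only cultures of the same strain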; details: S. cerevisiae rad50 strain growth inhibition; at 50.0 µM; active compounds read high
Summary of the method: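 Vehicle-treated cultures provide the reference for the growth inhibition reported for compound-exposed, repair-deficient yeast.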

[2] = NCI Yeast Anticancer Drug Screen. Data for the mec2-1 strain (AID 157); details: S. cerevisiae mec2-1 strain, at 50.0 µM, active compounds read high
Summary of the method: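 mec2-1 yeast strain, carrying an alteration in DNA damage repair or cell cycle control, was exposed to compounds; growth inhibition was measured relative to vehicle-treated controls.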

[3] = NCI Yeast Anticancer Drug Screen. Data for the sgs1 mgt1 strain (AID 161);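 note: 0% = growth of cultures given vehicle only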; details: S. cerevisiae sgs1 mgt1 strain, at 50.0 µM, active compounds read high
Summary of the method: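 Percent growth inhibition was derived by comparing compound-exposed mutant yeast with vehicle-exposed cultures. The strain carries alterations in DNA damage repair.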

[4] = NCI Yeast Anticancer Drug Screen. Data for the cln2 rad14 strain (AID 165);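 note: 0% = growth equal to vehicle treated cultures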; details: S. cerevisiae cln2 rad14 strain, at 50.0 µM, active compounds read high
Summary of the method: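 Yeast carrying cln2 and rad14 alterations (cell cycle control and DNA damage repair) were exposed to compounds. Growth inhibition was measured against vehicle-treated controls.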

[5] = NCI Yeast Anticancer Drug Screen. Data for the bub3 strain (AID 167); details: S. cerevisiae bub3 mutant strain, at 50.0 µM, active compounds read high
Summary of the method: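 Mutant yeast screening strain plus compound; vehicle-treated cultures serve as the 0% inhibition reference.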

[6] = NCI Yeast Anticancer Drug Screen. Data for the mlh1 rad18 strain (AID 175); details: S. cerevisiae mlh1 rad18 strain growth inhibition; at 50.0 µM; active compounds read high
Summary of the method: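 Growth inhibition of the yeast strain was measured after compound exposure and expressed relative to vehicle-treated controls. The strain carries defined defects in DNA damage repair.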

Measured: growth inhibition

N#CCCN(CCC#N)CCN(CCN(CCC#N)CCC#N)CCN(CCC#N)CCC#N
inactive: [1] -8.1% | [2] -0.25% | [3] -6.4% | [4] 2.1% | [5] -15.2% | [6] -10.8%

O=c1c(CN(CCO)CCO)c(-c2ccccc2)sc2ccccc12
inactive: [1] -3.45% | [2] -24.6% | [3] -28.1% | [4] 13.1% | [5] -13.8% | [6] 14.7%

CN(C)C(=O)Sc1ccc(N(C)C)cc1
inactive: [1] -5.15% | [2] -17.9% | [3] -11.3% | [4] -25.2% | [5] 15.1% | [6] -23.2%

C(=C\c1cc(CCc2nc3ccccc3[nH]2)[nH]n1)/c1ccccc1
inactive: [1] -4.4% | [2] -16.5% | [3] -12.3% | [4] 22.6% | [5] -4.25% | [6] -15.2%

FC(F)(F)c1cc(C2SCc3nc4ccccc4n32)cc(C(F)(F)F)c1 (stereo not given)
inactive: [1] -5.25% | [2] -23% | [3] -7.9% | [4] 6.95% | [5] -4.35% | [6] -17.4%

CC1=C(/C=C/C(C)=C\c2cc(C)cc(=O)o2)C(C)(C)CCC1
inactive: [1] 23.1% | [2] -1.5% | [3] 8.7% | [4] -26.6% | [5] 5.75% | [6] 16.9%

COc1c2c(cc3nc4ccccc4nc13)CCC(C(C)(C)O)C2 (stereo not given)
inactive: [1] 17.9% | [2] -10.2% | [3] -3.45% | [4] 3.9% | [5] -0.7% | [6] 6.3%

CC(O)CN=Cc1ccccc1 (stereo not given)
inactive: [1] -16.6% | [2] 21.9% | [3] -11.2% | [4] -41.4% | [5] -11.5% | [6] -18.8%

FC(F)(F)C1(C(F)(F)F)C2CCC3(CC(F)(F)C(F)(F)S3)C1C2 (stereo not given)
inactive: [1] -1.05% | [2] -27.9% | [3] -4.25% | [4] 22.9% | [5] 7.65% | [6] 30.6%

[N-]=[N+]=NC(=O)C1C(c2ccccc2)=C1c1ccccc1
inactive: [1] 45.5% | [2] 6.8% | [3] -0.2% | [4] 23.7% | [5] 27.8% | [6] -10.2%

Cc1cccc(S(=O)(=O)c2ccccc2)c1
inactive: [1] 22.9% | [2] 34.1% | [3] -15.7% | [4] 13.1% | [5] 4.35% | [6] 18.6%

O=C1NC(O)c2cccc([N+](=O)[O-])c2O1 (stereo not given)
inactive: [1] 19.4% | [2] 9.1% | [3] 15% | [4] 65.5% | [5] -14.8% | [6] 30.8%

CCOC(=O)CC1OCCO1
inactive: [1] 7.65% | [2] -3.35% | [3] -24.7% | [4] 5.25% | [5] 2.4% | [6] -5.15%

COC(=O)NC(Nc1ccc(C)cc1)(C(F)(F)F)C(F)(F)F
inactive: [1] 11.9% | [2] -8.9% | [3] -39.6% | [4] 5.9% | [5] -2.65% | [6] -4.7%

O=C(O)c1cc(=O)[nH]c(SCc2ccccc2)n1
inactive: [1] -9.7% | [2] -20.1% | [3] -28.5% | [4] -30.2% | [5] -20.8% | [6] -5.35%

N#CCCn1c2ccccc2c2ccccc21
inactive: [1] -6.45% | [2] 27.5% | [3] 2.95% | [4] 26.5% | [5] -1.65% | [6] -0.5%

CC(C)NCC(O)c1ccc(O)c2ncccc12 (stereo not given)
inactive: [1] 1.95% | [2] 24.3% | [3] 5.9% | [4] 5.15% | [5] -22.1% | [6] -7.15%

O=C(O)C1[N-]CCNC1C(=O)O.[O]=[V][OH] (stereo not given)
inactive: [1] -10.7% | [2] -2.4% | [3] -4.6% | [4] -16.9% | [5] -2.25% | [6] -5.05%

O=S(=O)(O)CCCCO
inactive: [1] 4.4% | [2] -29.9% | [3] 0.9% | [4] 22.2% | [5] 6.15% | [6] 10.2%

Cc1ccc(Cl)cc1NC(=O)Nc1cccc(C(F)(F)F)c1
inactive: [1] 3.3% | [2] 25.5% | [3] 14.2% | [4] -5.4% | [5] 37.1% | [6] 8.95%
